Hit rate of the full screen: of about 310,000 compounds, about 14,000 (4.5%) showed an effect of 50% or more. The effect is printed as a negative number. Shown is part of a subset that was picked to be rich in strong results.
What follows are compounds tested against human ether-à-go-go-related gene (hERG) potassium channel (human, UniProt Q12809) (assay: primary screen, population patch clamp on CHO cells stably expressing hERG; higher = less effect of the substance).
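Note: peak tail current of the secondary pulse compared with the same well before compound.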

Chain of human ether-à-go-go-related gene (hERG) potassium channel (Q12809 whole entry, looked up): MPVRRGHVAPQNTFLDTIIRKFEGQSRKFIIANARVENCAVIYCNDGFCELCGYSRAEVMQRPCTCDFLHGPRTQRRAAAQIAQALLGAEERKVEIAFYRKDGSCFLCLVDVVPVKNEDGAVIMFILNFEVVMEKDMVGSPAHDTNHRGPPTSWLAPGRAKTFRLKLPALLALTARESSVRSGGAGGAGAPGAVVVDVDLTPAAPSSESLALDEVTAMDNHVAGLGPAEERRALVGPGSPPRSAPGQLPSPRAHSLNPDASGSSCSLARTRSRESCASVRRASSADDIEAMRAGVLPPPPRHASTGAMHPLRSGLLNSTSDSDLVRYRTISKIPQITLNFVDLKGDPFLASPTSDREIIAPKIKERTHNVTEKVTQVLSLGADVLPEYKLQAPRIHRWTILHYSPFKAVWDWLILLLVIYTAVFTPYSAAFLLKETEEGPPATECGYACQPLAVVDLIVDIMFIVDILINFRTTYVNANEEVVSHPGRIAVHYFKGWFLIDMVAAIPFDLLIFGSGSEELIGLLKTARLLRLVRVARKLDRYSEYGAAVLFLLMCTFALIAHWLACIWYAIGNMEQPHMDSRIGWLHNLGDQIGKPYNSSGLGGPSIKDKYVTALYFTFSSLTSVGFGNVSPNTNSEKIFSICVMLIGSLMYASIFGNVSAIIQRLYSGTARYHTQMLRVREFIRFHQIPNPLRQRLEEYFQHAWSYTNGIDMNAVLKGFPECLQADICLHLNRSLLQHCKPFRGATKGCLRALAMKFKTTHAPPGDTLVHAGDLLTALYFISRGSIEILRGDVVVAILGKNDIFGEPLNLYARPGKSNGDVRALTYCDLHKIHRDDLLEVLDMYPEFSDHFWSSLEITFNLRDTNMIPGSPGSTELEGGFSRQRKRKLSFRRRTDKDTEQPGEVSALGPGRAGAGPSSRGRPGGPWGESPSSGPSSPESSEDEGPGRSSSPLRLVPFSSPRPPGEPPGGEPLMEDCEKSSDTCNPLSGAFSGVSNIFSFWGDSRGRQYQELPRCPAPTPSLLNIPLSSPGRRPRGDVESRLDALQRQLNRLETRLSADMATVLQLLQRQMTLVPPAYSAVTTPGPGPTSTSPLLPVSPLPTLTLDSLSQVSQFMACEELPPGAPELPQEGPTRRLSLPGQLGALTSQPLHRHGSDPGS

| SMILES | hERG current change (%, negative = inhibition) at 10uM |
| --- | --- |
| Cc1cc(C)nc(SCCCNCc2ccccc2)n1.Cl | -3.19% |
| CC(=O)N1CCc2[nH]c3ccccc3c2C1 | 4.55% |
| COc1cc(C(=O)NCc2cccnc2)ccc1OCC(=O)Nc1cccc(C(F)(F)F)c1 | 3.13% |
| O=C(CN1C(=O)/C(=C/c2ccco2)SC1=S)Nc1ccc(O)c(C(=O)O)c1 | 25.2% |
| Cc1nn(C(C)(C)C)c(C)c1/C=N/OC(=O)Nc1ccc(Cl)c(Cl)c1 | 1.85% |
| C=CCn1cc(C(=O)NCCCN(CC)CC)c(=O)c2cc(S(=O)(=O)N3CCC(C)CC3)ccc21 | -53.7% |
| Cc1ccc(NC(=O)c2c3c(nc4ccccc24)CCC3)cc1 | 2.86% |
| COc1ccc(CCn2c(SCC(=O)Nc3cc(C)on3)nc3ccccc3c2=O)cc1OC | 0.454% |
| O=C(NC(=S)NC1CCCCCCCCCCC1)c1cccnc1 | -4.46% |
| Cc1c(C(=O)Nc2c(F)cccc2F)sc2ncnc(N3CCN(c4ccccc4)CC3)c12 | -12.2% |
| COc1ccc(CCNc2cc(N3CCN(C(=O)c4ccc(C)cc4)CC3)ccc2[N+](=O)[O-])cc1OC | 8.2% |
| CCCC(=O)Nc1cc(C(=O)N2CCC3(CC2)OCCO3)ccc1S(=O)(=O)c1ccc(C)cc1 | -14% |
| COc1cccc(-n2c(SCC(N)=O)nc3c([nH]c4ccccc43)c2=O)c1 | -0.054% |
| COC(=O)/C(=C/c1ccccc1)NC(=O)c1ccco1 | 4.23% |
| Cc1cc(CNC(=O)COc2ccc(C#N)cc2)c2ccccc2n1 | -47.2% |
| O=C(C1=C[C@H](c2ccc(Br)cc2)C[C@H](OCCCCO)O1)N1CCN(Cc2ccccc2)CC1 | -80.8% |
| CC1CCCC(C)N1C(=O)CN1C(=O)c2ccccc2S1(=O)=O (stereo not drawn) | 3.3% |
| O=C(Nc1nnc(-c2ccco2)o1)c1ccc(Cl)s1 | 8.23% |
| COc1ccccc1NC(=S)N(Cc1cccnc1)Cc1ccco1 | -33.6% |
| O=C(CCCC(=O)N(CC(=O)NC1CCCCC1)c1ccc(F)cc1)Nc1ccccn1 | 7.12% |
| OC(COc1ccccc1)CN1CCN(C(c2ccccc2)c2ccccc2)CC1 (stereo not drawn) | -69.6% |
| c1ccc(N2CCN(Cc3cnc(N4CCOCC4)s3)CC2)cc1 | 29.4% |

| SMILES | hERG current change (%, negative = inhibition) at 10uM |
| --- | --- |
| CCOC(=O)C(CCSC)NC(=O)CN.Cl (stereo not drawn) | -6.89% |
| COc1cc(NS(=O)(=O)c2ccc(N/C=C(\C#N)c3nc4cc(Cl)ccc4o3)cc2)nc(OC)n1 | -7.44% |
| Cc1nc2ncccn2c1-c1csc(Nc2cccc(C(=O)O)c2)n1 | 5.55% |
| CCSc1ccccc1C(=O)NCCCn1ccnc1 | 10.2% |
| NNC(=O)CN1C(c2ccc(Cl)cc2)=Nc2ccc(Br)cc2C1c1ccccc1 (stereo not drawn) | -53.3% |
| O=C(c1cc2sccc2n1Cc1ccc(F)cc1)N1CCCc2ccccc21 | 15.3% |
| CC1CCCC(C)N1C(=O)COC(=O)c1nn(C)c(=O)c2ccccc12 (stereo not drawn) | 1.93% |
| Cc1ccc(-c2c(C(=O)N/N=C/C3CC=CCC3)nnn2-c2nonc2N)cc1 (stereo not drawn) | 20.5% |
| C#CCNC(=O)C1=C[C@@H](c2ccc(C#C)cc2)C[C@@H](OCCCCO)O1 | -3.88% |
| CCN(CC)S(=O)(=O)c1ccc(N2CCCC2)c(NC(=O)CC(C)(C)C)c1 | -2.34% |
| CCCCCn1nc(C)c(/C=N\NC(=O)c2cc(C)oc2C)c1C | -65.5% |
| COCCNC(=S)Nc1cc(OC)c(NC(=O)c2ccco2)cc1OC | -3.62% |
| COc1ccc(NC(=O)CN2CCC(C(N)=O)CC2)cc1 | 2.76% |
| CCOCc1[nH]c(=S)[nH]c(=O)c1Cc1ccc(OC(C)C)cc1 | -58.8% |
| CCCCN=C1SC(C(=O)Nc2sc3c(c2C(=O)OC)CCC3)C(N)=C1C(=O)N1CCOCC1 (stereo not drawn) | -1.11% |
| CCOC(=O)C1CCN(C(=O)CCc2ccccc2)CC1 | 2.13% |
| COc1ccc(C(=O)N/N=C\c2ccoc2)cc1 | 20.8% |
| Cc1ccc(CNC(=O)C2CCC(=O)N(Cc3ccc(Cl)cc3)C2)cc1F (stereo not drawn) | -63.6% |
| CC1CCN(CCCn2c(SCC(=O)NC3CCCC3)nc3ccccc3c2=O)CC1 | -77% |
| CCOc1cnc(C(=O)NNC(=O)c2ccccc2Br)o1 | 11% |
| C/C(=N/NC(=O)CSc1nc2ccccc2s1)c1ccncc1 | -24% |
| Brc1ccc(C2=CSC3=NCCN23)cc1 | -29.5% |

| SMILES | hERG current change (%, negative = inhibition) at 10uM |
| --- | --- |
| COc1ccc(CCNC(=O)CSc2ccc(Br)cc2)cc1OC | 23% |
| Fc1ccc2[nH]c3c(NCCN4CCOCC4)ncnc3c2c1 | -16.8% |
| COc1ccc(C(=O)N/C(=C\c2cn(S(=O)(=O)N(C)C)c3ccccc23)C(=O)N2CCOCC2)cc1 | -47% |
| O=C(COc1ccc(Cl)cc1)Nc1ccc2oc(=O)ccc2c1 | 3.7% |
| Cc1ccc(-n2ncc3c(NCC4CCCO4)ncnc32)c(C)c1 (stereo not drawn) | 12.9% |
| Cn1nc(C(=O)NC2CCCCC2)c2c1-c1ccccc1SC2 | -3.08% |
| O=C(Nc1ccccc1N1CCN(c2ccccc2)CC1)c1ccccc1 | 8.61% |
| CC12CCC(=O)N1C(C(=O)Nc1ccc(S(=O)(=O)N3CCCCC3)cc1)CS2 (stereo not drawn) | -5.09% |
| C=CCNC(=S)NC(=O)c1ccc(C)c(Br)c1 | 3.39% |
| CCOC(=O)c1nn(-c2ccc(Cl)cc2)c(C)cc1=O | -0.00902% |
| Cc1ccc(CNC(=O)CN2C(=O)CSc3ccc(S(=O)(=O)N4CCC(C)CC4)cc32)cc1 | -27.4% |
| Cc1ccccc1N(CC(=O)NCCSC1CCCCC1)S(=O)(=O)c1ccccc1 | -16% |
| Cc1cccc(C(=S)N2CCOCC2)n1 | 5.42% |
| Cc1ccnc(NC(=O)CNC(=O)c2ccc3ccccc3c2)c1 | -12.5% |
| NC(C(=O)O)c1cc(=O)[nH]o1 (stereo not drawn) | 13.4% |
| COc1cc(CC(NC(C)=O)C(=O)NC2CCN(S(=O)(=O)c3ccc(NC(C)=O)cc3)CC2)cc(OC)c1 (stereo not drawn) | 21.7% |
| Cc1ccc2oc(=O)cc(CN3CCCCC3)c2c1 | 15.9% |
| COc1cc2c(cc1OC)CN(CC(=O)NC(=O)NC1CCCCC1)CC2 | 3.28% |
| Cc1nc2c(C)cccc2c2c1CCN2c1ccccc1F | -62.4% |
| Cc1ccc(NC(=O)CN(C)C(=O)c2cccc(S(=O)(=O)N3CCc4ccccc43)c2)cc1 | -15.6% |
| CCn1cc(C(=O)O)c(=O)c2cc3c(cc21)OCO3 | 20.5% |
| O=C(Nc1ccccc1C(=O)N1CCN(CCO)CC1)c1cccc([N+](=O)[O-])c1 | 7% |

| SMILES | hERG current change (%, negative = inhibition) at 10uM |
| --- | --- |
| CCOc1cccc(N2CCN(CCNC(=O)Nc3ccc(C)cc3)CC2)c1C | -57% |
| CCN1CCN(c2ncc(C(=O)Nc3cc(Cl)ccc3OC)c3ccccc23)CC1 | -61.5% |
| COc1ccc(C[C@H]2NC[C@H](O)[C@H]2OC(C)=O)cc1 | 5.98% |
| CCCn1ccnc1SC(C)C(=O)Nc1c(C)n(C)n(-c2ccccc2)c1=O (stereo not drawn) | 16.9% |
| Cc1ccccc1Cn1c(-c2ccc(=O)[nH]c2)nc2ccccc21 | -11.4% |
| CCOc1cccc2sc(N(CCCN(C)C)C(=O)c3ccc(C(=O)c4ccccc4)cc3)nc12.Cl | -72.1% |
| O=[N+]([O-])c1ccc(/C=N/Nc2nc(-c3ccccc3)c3cc(Br)ccc3n2)o1 | -4.84% |
| Cc1ccc(C)c(C(C)NC(=O)c2ccncc2)c1 (stereo not drawn) | -7.4% |
| CCn1cnc2sc(C(=O)Oc3cccc(C)c3)c(C)c2c1=O | 19.9% |
| Cc1ccc(Sc2ccc(CN3CCCC3)cc2[N+](=O)[O-])cc1 | -83% |
| CC(=O)C1C2c3ccccc3OC1(C)N=c1s/c(=C/c3cn(C)nc3C)c(=O)n12 (stereo not drawn) | -0.454% |
| COc1cccc(NC(=O)CN(C)C(=O)c2ccc(NC3CC3)c([N+](=O)[O-])c2)c1 | -73.4% |
| Cc1c(-c2cccc(NC(=O)c3ccco3)c2)nc2ncccn12 | -13.3% |
| Cc1ccc(C(=O)N2CCC(C)CC2)cc1S(=O)(=O)N1CCCCC1 | -10.2% |
| O=S(=O)(NCC(c1cccnc1)N1CCN(Cc2ccccc2)CC1)c1ccc(Cl)cc1 (stereo not drawn) | -78.3% |
| COc1ccc(NC(=O)CSc2nc3ccccc3c(=O)n2CCCN2CCOCC2)c(OC)c1 | -34.6% |
| COc1ccccc1Nc1nnc(SCc2cc(=O)n3ccsc3n2)s1 | -8.42% |
| Cn1c(-c2cccc([N+](=O)[O-])c2)cnc1NCc1ccc(C#N)cc1.O=C(O)C(=O)O | -75% |
| CCCCN1C(N)=NC[C@@H]1C(C)O (stereo partly drawn) | 15.9% |
| CC(=C1C(=O)c2ccccc2C1=O)N1CCN(Cc2ccccc2)CC1 | -26.6% |
| CCC(C)CCN1C(Nc2ccccc2)=NC[C@@H]1C (stereo partly drawn) | -4.88% |

From PMC4336329 (PLoS ONE, 2015)
